From the supplement of paper PMC5919970
Counter-ions that a name gives are not always drawn. In all, about 2,000 compounds were measured (“fractional viability relative to vehicle”: median about 0.92, lowest 2% from about 0.11 on). This is one part of a sample in which the lowest values are shown more often than they occur.

Tested on: TYKNU
Assay: fractional viability relative to vehicle; TYKNU is a high-grade serous ovarian cancer line; higher = less growth inhibition
Conditions: 72 h, genotype: OPA1 knockout (sgOPA1 #2)
How it was run: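 TYKNU control cells or lentiCRISPRv2 knockout derivatives were seeded at 500 cells per well into drug-stamped 384-well plates holding a ~2100-compound library at 2 or 10 μM, in duplicate. Cells were grown at 37 °C in 5% CO2 in RPMI 1640 with 10% FBS, and drug treatment lasted 72 h. Viability was read by Cell Titer Glo luminescence. Duplicate treatment wells were averaged and normalised to duplicate control wells from the same plate position.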

Compound	fractional viability (2uM)	fractional viability (10uM)
O=C(c1ccc(Nc2nccc(-c3cc4ccccc4s3)n2)cc1)N1CCC(N2CCCC2)CC1 [IKK-16 (IKK Inhibitor VII)]	0.74	0.0971
N#Cc1c(NC(=O)c2cccc3ccccc23)sc2c1CCCC2 [JNK Inhibitor IX]	0.428	0.386
CCC[C@H](NC(=O)/C(C#N)=C/c1cccc(Br)n1)c1ccccc1 [Degrasyn (WP1130)]	0.343	0.0765
Cc1cc(C(N)=O)ccc1-n1c(CCC(=O)O)ccc1-c1ccc(-n2ccnc2)cc1	0.877	0.84
Cc1c(CN2CCN(C(=O)[C@H](C)O)CC2)sc2c(N3CCOCC3)nc(-c3cnc(N)nc3)nc12	0.392	0.376
C=CC(=O)Nc1ccc2ncnc(Nc3cccc(Br)c3)c2c1	0.982	0.588
CCN(CC)CCCC(C)Nc1c2ccc(Cl)cc2nc2ccc(OC)cc12 (stereo not drawn) [Quinacrine 2HCl]	0.837	0.105
CC(=O)c1cc([N+](=O)[O-])c(Sc2ccc(F)cc2F)s1	0.985	0.596
C/C=C1\NC(=O)[C@H]2CSSCC/C=C/[C@H](CC(=O)N[C@H](C(C)C)C(=O)N2)OC(=O)[C@H](C(C)C)NC1=O [Romidepsin (FK228, Depsipeptide)]	0.0685	0.0492
NC(=O)c1nc(F)cnc1O [Favipiravir (T-705)]	0.744	0.765
COc1nc(OCc2cccc(-c3ccccc3)c2C)ccc1CNCCNC(C)=O [PD-1/PD-L1 inhibitor 2]	0.912	0.487
c1ccc2c(CCNc3ccc(Nc4ccncc4)cc3)c[nH]c2c1	0.485	0.15
CC[C@@H]([C@H](C)O)n1ncn(-c2ccc(N3CCN(c4ccc(OC[C@@H]5CO[C@@](Cn6cncn6)(c6ccc(F)cc6F)C5)cc4)CC3)cc2)c1=O [Posaconazole]	1.18	0.872
COc1cccc(-n2c(=O)[nH]c3cc(Cl)n(-c4ccc(-c5cccc(OC)c5O)cc4)c3c2=O)c1	0.827	0.807
O=C(NNc1ccccc1)c1ccncc1	0.769	0.792
CC(C)(C)NCC(O)COc1cccc2c1CCC(=O)N2 (stereo not drawn) [Carteolol HCl]	0.973	0.93
CNc1cccc(CCOc2ccc3c(c2)CN(CC(F)(F)F)C(=O)[C@H](CC(=O)O)C3)n1	0.781	0.671

Compound	fractional viability (2uM)	fractional viability (10uM)
Cc1ccc(-n2sc(=O)n(Cc3ccc(F)cc3)c2=O)cc1	0.801	0.457
CNC(=O)c1ccccc1Oc1nc(Nc2cc(OC)c(OC)c(OC)c2)ncc1Br	0.717	0.828
CC[C@H]1OC(=O)[C@H](C)[C@@H](O[C@H]2C[C@@](C)(OC)[C@@H](O)[C@H](C)O2)[C@H](C)[C@@H](O[C@@H]2O[C@H](C)C[C@H](N(C)C)[C@H]2O)[C@](C)(O)C[C@@H](C)C(=O)[C@H](C)[C@H]2OC(=O)O[C@@]21C [Erythromycin Cyclocarbonate]	0.834	0.883
CCn1c(=O)c(-c2ccc(-c3cncs3)cc2Cl)cc2cnc(Nc3ccc(N4CCN(C)CC4)cc3)nc21	0.914	0.64
NNC(=O)c1ccncc1 [Isoniazid]	1.01	1.08
COc1cc2ncnc(Oc3ccc(CC(=O)Nc4cnn(C(C)C)c4)cc3)c2cc1OC	0.949	0.942
COc1ccc([C@@H]2CC(=O)c3c(O)cc(O[C@@H]4O[C@H](CO)[C@@H](O)[C@H](O)[C@H]4O[C@@H]4O[C@@H](C)[C@H](O)[C@@H](O)[C@H]4O)cc3O2)cc1O [Neohesperidin]	1.11	0.888
O=C(O)c1cc(=O)c2ccccc2o1 [Chromocarb]	0.872	0.816
NC(=O)c1cccc2[nH]c(-c3ccc(C4CCCN4)cc3F)nc12 (stereo not drawn)	0.735	0.788
COCC[n+]1c2c(n(Cc3cnccn3)c1C)C(=O)c1ccccc1C2=O [YM155 (Sepantronium Bromide)]	0.06	0.0555
COc1ccc(-n2c(SCCCN3C(=O)c4cccc5cccc(c45)C3=O)nnc2-c2ccncc2)cc1	0.913	0.874
Cc1cncc(CN2CCC(=C3c4ccc(Cl)cc4CCc4cccnc43)CC2)c1 [Rupatadine Fumarate]	1.06	0.915
c1cc(-c2cnn3cc(-c4ccc(N5CCNCC5)cc4)cnc23)c2cccnc2c1	0.104	0.0761
Nc1ccc(-c2ccc3ncc4ccc(=O)n(-c5cccc(C(F)(F)F)c5)c4c3c2)cn1 [Torin 2]	0.36	0.363
CCc1cccc(CC)c1NC(=O)N1Cc2[nH]nc(NC(=O)c3ccc(N4CCN(C)CC4)cc3)c2C1	1.02	0.885
CC(=O)Nc1ccccc1 [Acetanilide]	0.946	0.905
Cc1cc(/N=N/c2ccc(S(=O)(=O)Nc3ccccn3)cc2)c(N)cc1O	0.89	0.64
